Data from PubChem BioAssay.
Active and inactive are the calls of the source.

Legend:
[1] = anti-His antibody binders, primary screen, artefact control for SMM control protein annotation, biochemical, small-molecule microarray, 635 nm fluorescence (AID 1128); conditions: anti-His Alexa647 antibody binding, higher = more signal;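 further: score merges feature fluorescence with signal-to-noise for each printed compound spot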
[2] = test system: Human papillomavirus type 1a E7 protein (residues 1-88); assay: HPV1a E7 small-molecule binders, primary screen, biochemical, small-molecule microarray, residues 1-88, 635 nm (AID 1129); conditions: small-molecule microarray binding, fluorescence 635 nm; higher = more signal
[3] = target: Focal adhesion kinase 1 (Homo sapiens) (UniProt Q05397); assay: small-molecule microarray binders of FAK, primary screen, biochemical, 635/667 nm fluorescence, BSA, DTT (AID 1130); conditions: PTK2 binding, 635 nm fluorescence, higher = more signal;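 further: composite of spot emission at 667 nm and signal to noise over triplicate slides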
Sequence of Focal adhesion kinase 1 (Homo sapiens) (Q05397 whole entry, looked up): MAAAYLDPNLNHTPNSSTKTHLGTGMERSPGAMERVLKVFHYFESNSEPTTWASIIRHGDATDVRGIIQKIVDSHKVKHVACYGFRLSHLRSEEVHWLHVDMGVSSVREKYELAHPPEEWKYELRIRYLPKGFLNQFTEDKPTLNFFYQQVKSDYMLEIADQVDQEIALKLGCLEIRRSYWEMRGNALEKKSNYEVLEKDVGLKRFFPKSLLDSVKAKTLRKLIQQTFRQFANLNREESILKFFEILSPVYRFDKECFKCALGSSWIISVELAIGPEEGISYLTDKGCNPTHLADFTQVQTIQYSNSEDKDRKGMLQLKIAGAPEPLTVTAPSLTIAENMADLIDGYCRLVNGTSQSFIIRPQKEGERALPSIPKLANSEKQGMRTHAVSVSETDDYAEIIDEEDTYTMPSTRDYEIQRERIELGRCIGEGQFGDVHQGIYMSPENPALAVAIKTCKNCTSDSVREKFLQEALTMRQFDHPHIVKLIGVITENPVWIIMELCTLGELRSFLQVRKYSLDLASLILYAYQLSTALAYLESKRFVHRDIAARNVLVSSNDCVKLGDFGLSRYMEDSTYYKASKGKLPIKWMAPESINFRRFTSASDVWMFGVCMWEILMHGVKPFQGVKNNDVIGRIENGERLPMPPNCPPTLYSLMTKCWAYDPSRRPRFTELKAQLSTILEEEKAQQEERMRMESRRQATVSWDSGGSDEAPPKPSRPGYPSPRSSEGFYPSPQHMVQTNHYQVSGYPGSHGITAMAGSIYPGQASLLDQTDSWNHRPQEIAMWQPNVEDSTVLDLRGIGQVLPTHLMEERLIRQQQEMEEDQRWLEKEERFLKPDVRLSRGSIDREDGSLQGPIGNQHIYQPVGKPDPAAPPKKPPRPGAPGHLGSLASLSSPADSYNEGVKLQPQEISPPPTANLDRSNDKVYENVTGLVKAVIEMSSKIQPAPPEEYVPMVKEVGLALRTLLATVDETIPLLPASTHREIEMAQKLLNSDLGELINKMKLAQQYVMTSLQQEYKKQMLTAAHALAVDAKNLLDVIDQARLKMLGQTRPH

[4] = test system: Fibrinogen (Alexa647-labelled); assay: fibrinogen binders on compound microarrays, profiling panel, artefact control for SMM control-protein annotation, biochemical, small-molecule microarray, 635/667 nm fluorescence (AID 1131); conditions: fibrinogen-A647 binding fluorescence, higher = more signal;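 further: z-score merges 667 nm fluorescence with per-spot signal-to-noise over triplicate slides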
[5] = target: Follistatin (Homo sapiens) (UniProt P19883); assay: follistatin binders on small-molecule microarrays, primary screen, biochemical, small-molecule microarray, 635/667 nm fluorescence (AID 1132); conditions: FST binding, 635 nm fluorescence, higher = more signal
Sequence of Follistatin (Homo sapiens) (P19883 whole entry, looked up): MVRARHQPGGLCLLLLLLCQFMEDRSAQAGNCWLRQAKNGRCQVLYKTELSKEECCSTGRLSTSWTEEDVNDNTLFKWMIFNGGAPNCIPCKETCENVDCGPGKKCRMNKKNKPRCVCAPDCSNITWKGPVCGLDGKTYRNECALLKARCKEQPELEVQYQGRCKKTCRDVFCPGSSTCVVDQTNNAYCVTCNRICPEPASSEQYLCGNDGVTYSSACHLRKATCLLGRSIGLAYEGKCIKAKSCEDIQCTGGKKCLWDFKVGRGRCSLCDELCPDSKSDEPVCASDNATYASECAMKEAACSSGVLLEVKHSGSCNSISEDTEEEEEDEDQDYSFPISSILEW

[6] = target: Fibroblast growth factor 2 (Homo sapiens) (UniProt P09038); assay: FGF2 binders on small-molecule microarrays, primary screen, biochemical, small-molecule microarray, 635/667 nm fluorescence (AID 1133); conditions: small-molecule microarray binding, FGF2, fluorescence 635/667; higher = more signal
Sequence of Fibroblast growth factor 2 (Homo sapiens) (P09038 whole entry, looked up): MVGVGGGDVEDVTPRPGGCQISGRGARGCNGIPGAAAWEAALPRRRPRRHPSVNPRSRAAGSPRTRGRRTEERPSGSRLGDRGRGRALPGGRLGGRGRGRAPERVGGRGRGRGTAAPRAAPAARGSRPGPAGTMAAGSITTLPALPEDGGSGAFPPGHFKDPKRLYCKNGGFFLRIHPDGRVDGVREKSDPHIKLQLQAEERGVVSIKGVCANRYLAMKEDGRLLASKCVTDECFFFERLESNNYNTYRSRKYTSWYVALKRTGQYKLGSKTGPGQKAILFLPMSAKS

[7] = mitochondrial membrane potential change in A549 cells, profiling panel, cell-based, JC-1 fluorescence, basal, 24 h, 100 nL (AID 1138); conditions: higher = more signal;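 further: A549 lung adenocarcinoma cells under basal conditions with no added stimulus; test concentration not given here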
Lefty1 = Lefty1 binders on small-molecule microarrays, primary screen, biochemical, small-molecule microarray, 635/667 nm fluorescence (AID 1139); conditions: small-molecule microarray binding, fluorescence 635/667; higher = more signal
[8] = test system: wheat germ agglutinin (Triticum aestivum), Alexa647-labelled; assay: wheat germ agglutinin binders on compound microarrays, profiling panel, artefact control for SMM control-protein annotation, biochemical, small-molecule microarray, 635/667 nm fluorescence (AID 1140); conditions: WGA-A647 binding, 635 nm fluorescence, higher = more signal;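 further: score merges 667 nm feature emission with signal to noise over triplicate slides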
[9] = target: Luciferin 4-monooxygenase (Photinus pyralis) (UniProt P08659); assay: firefly luciferase enzyme inhibitors, primary screen, biochemical, luminescence, purified enzyme, 2006 set (AID 1141); conditions: SteadyGlo luminescence, 30 min, higher = more signal, called active from +8 up or from −8 down;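 further: cell-free assay with purified firefly luciferase at 100 ng per well in PBS; test concentration not given here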
Sequence of Luciferin 4-monooxygenase (Photinus pyralis) (P08659 whole entry, looked up): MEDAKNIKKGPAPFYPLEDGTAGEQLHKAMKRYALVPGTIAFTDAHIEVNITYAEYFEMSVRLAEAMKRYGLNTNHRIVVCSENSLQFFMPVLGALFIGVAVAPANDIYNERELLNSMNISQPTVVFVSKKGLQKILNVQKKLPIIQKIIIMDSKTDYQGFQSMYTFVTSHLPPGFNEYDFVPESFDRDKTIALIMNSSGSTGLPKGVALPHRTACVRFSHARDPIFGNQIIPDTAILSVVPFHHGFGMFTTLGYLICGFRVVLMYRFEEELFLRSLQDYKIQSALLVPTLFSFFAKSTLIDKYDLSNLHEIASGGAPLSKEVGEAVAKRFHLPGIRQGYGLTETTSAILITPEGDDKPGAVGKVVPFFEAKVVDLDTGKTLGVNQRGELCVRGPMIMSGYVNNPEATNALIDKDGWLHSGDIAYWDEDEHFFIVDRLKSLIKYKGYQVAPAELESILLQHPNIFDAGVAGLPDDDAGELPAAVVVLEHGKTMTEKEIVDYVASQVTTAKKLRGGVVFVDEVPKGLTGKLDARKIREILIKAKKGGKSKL

SMILES | composite z-score [1] | composite z-score [2] | composite z-score [3] | composite z-score [4] | composite z-score [5] | composite z-score [6] | z-score [7] | composite z-score (Lefty1) | composite z-score [8] | z-score [9]
COc1cc(CO)cc(I)c1O[C@H]1C=C(C(=O)NCCO)C[C@@H]2O[C@H]12 | 0.426 | 1.22 | 0.572 | 0.4 | 1.52 | 2.13 | -0.976 | 1.37 | 0.308 | 0.847 (inactive)
C=C(/C(=C/C[C@@H](OC(C)=O)c1cccc(OCCO)c1)c1cnc2ccccc2c1)C(C)C | 0.607 | 0.472 | 0.138 | -0.31 | 1.5 | 1.68 | 0.41 | 1.55 | 1.07 | -0.614 (inactive)
C=CCC(OC(C)=O)[C@@H]1[C@@H](N(Cc2cc3ccccc3o2)C(=O)c2cccc3ccccc23)c2cc(OCCCO)ccc2N1C(=O)c1ccc2ccccc2n1 (stereo not given in full) | -0.164 | -0.332 | 0.169 | -0.137 | 0.403 | 0.285 | -0.0913 | 0.496 | -0.0075 | -0.305 (inactive)
O=C1N(CCS(=O)(=O)c2ccccc2)c2ccccc2C[C@]12N=C(c1ccc(OCCCO)cc1)O[C@@H]2c1ccccc1 | 2.16 | 0.806 | 0.311 | 0.783 | 1.41 | 1.71 | 0.972 | 0.393 | 0.392 | -0.889 (inactive)
CCOC(=O)c1cn(C[C@H](Cc2ccccc2)NC(=O)N[C@H](CO)CCc2oc(C(C)=O)c(C(=O)OC)c2C(=O)OC)nn1 | 0.0033 | 1.18 | 0.123 | 0.812 | 1.31 | 1.66 | -0.391 | 1.59 | 0.493 | 0.783 (inactive)
COCCCN1C(=O)[C@@]2(c3ccc([N+](=O)[O-])cc3)CC(=O)N(CC34CC5CC(CC(C5)C3)C4)[C@@H]2c2ccc(CO)cc21 | -0.0041 | -0.217 | -0.102 | -0.753 | 1 | 0.232 | 0.961 | 0.739 | 0.115 | -0.844 (inactive)
COC(=O)[C@@]1(Cc2ccc(F)cc2)[C@H]2c3cc(C(=O)N4CCCC4)n(Cc4ccccn4)c3C[C@H]2CN1C(=O)c1ccccc1 | 1.58 | 1.25 | 1.01 | 0.903 | 0.37 | -0.453 | -0.0238 | -0.2 | -0.128 | 1.1 (inactive)
CCOC(=O)C1=CCC(c2cc3ccccc3[nH]2)N(CCN2CC(C(=O)OCC)=CCC2c2cc3ccccc3[nH]2)C1 (stereo not given) | 1.65 | 1.22 | 0.142 | 0.974 | 0.748 | 0.0905 | -1.43 | 0.24 | 1 | 1.77 (inactive)
C#CCN1[C@@H](Cc2ccccc2)C(=O)O[C@H](Cc2ccccc2)[C@@H]1/C=C/C1CC1 | 1.3 | 1.01 | 0.0423 | -0.287 | 1.27 | 0.43 | 4.04 | 1.1 | 0.884 | -0.415 (inactive)
COc1ccc(CCNC(=O)[C@@H]2c3ccccc3C(=O)N(Cc3ccccc3OC)[C@H]2c2ccc(CO)cc2)cc1 | 1.71 | 1.15 | 0.347 | 0.406 | 0.674 | 1.02 | 0.84 | 0.0605 | 0.655 | 0.256 (inactive)
C[N+](C)(C)CCCCNC(=O)[C@H]1C[C@H]2C(=O)N[C@@H](Cc3ccccc3)C(=O)N2[C@H]1c1cccc(OCCO)c1 | 2.93 | 0.566 | 0.193 | 0.578 | 1.48 | 1.87 | -0.243 | 1.69 | -0.4 | -0.598 (inactive)
COc1ccc([Si](C)(C)[C@@H]2[C@@H](CC(=O)N3CCC[C@H]3CO)O[C@]3(C(=O)N(Cc4cccc(N5CCCCC5=O)c4)c4ccccc43)[C@H]2C)cc1 | 2.54 | 1.03 | 0.0576 | 0.641 | 0.767 | 0.473 | 0.218 | 1.23 | 0.307 | -1.86 (inactive)
C=CCOC(=O)[C@@H]1[C@H]2C(=O)O[C@H](c3ccccc3)[C@H](c3ccccc3)N2[C@H](c2ccc(OCCOC(=O)[C@H]3C[C@H]4C(=O)N5CCC[C@H]5C(=O)N4[C@H]3c3cccc(OCCO)c3)cc2)[C@@]12C(=O)Nc1ccc(I)cc12 | 1.04 | 0.994 | 0.746 | 0.241 | 1.4 | 1.38 | -1.32 | 1.44 | 0.555 | 0.0266 (inactive)
CC(C)OC(=O)CC(=O)CC(O)c1cccc([N+](=O)[O-])c1 (stereo not given) | 0.68 | 1.14 | 0.4 | 0.438 | 0.461 | -0.277 | -0.428 | -0.0245 | 0.265 | 1.9 (inactive)
COC(=O)[C@@]1(Cc2ccc(OC)cc2)[C@H]2c3cc(C(=O)N4CCCC4)n(Cc4ccc(C(F)(F)F)nc4)c3C[C@H]2CN1C(=O)c1ccccc1 | 1.4 | 1.22 | 1.14 | 0.683 | 0.0995 | -0.342 | 0.939 | 0.087 | 0.902 | -7.63 (inactive)
C=CCC(OC(C)=O)[C@@H]1[C@@H](N(Cc2cc3ccccc3o2)C(=O)Cc2ccc(OC)cc2)c2cc(OCCCO)ccc2N1C(=O)c1ccc2ccccc2n1 (stereo not given in full) | 0.264 | -0.314 | 0.138 | 0.301 | 0.654 | 0.0376 | -0.194 | 0.0249 | -0.0063 | -0.219 (inactive)
NC(=O)N1C(=O)C2C(C1=O)C1C=C(CCCO)C2C(c2ccc(CN3CCCC3)cc2)N1Cc1cc2c(cc1Br)OCO2 (stereo not given) | 0.197 | -0.445 | -0.214 | -0.713 | 0.583 | 1.2 | -0.193 | 0.117 | -0.419 | 0.542 (inactive)
Cc1ccc(S[C@]2(C(=O)NCCCN(C)C)CC(=O)N(C3Cc4ccccc4C3)[C@@H]2c2ccc(CO)cc2I)cc1 | 0.0192 | 0.132 | -0.0489 | 0.493 | 0.135 | -0.813 | -0.522 | -0.515 | 0.0805 | -0.222 (inactive)
O=C1[C@H]2C=C(I)[C@H](C[C@@H]2OCCCCCCO)[C@@]12CO2 | -0.624 | -0.334 | -0.0716 | -0.312 | 1.12 | 0.888 | 0.368 | 1.07 | -0.291 | 0.683 (inactive)
O=C(NC1CC1)[C@@H]1c2ccccc2C(=O)N(Cc2ccc(OC(F)(F)F)cc2)[C@H]1c1ccc(CO)cc1 | -0.0809 | 0.836 | 0.234 | -1.39 | 0.664 | 0.668 | 1.39 | 0.39 | 0.331 | 1.12 (inactive)
C=C(CCCC)/C(=C/C[C@H](OC(=O)c1ccncc1)c1ccc(OCCO)cc1)c1cnc2ccccc2c1 | 2.06 | 1.23 | 0.525 | 0.892 | 1.28 | 1.02 | 2.39 | 1.27 | 1.36 | -1.83 (inactive)
CC(=O)OCC1C2CC[C@H]3C(OCc4ccc(F)cc4C(F)(F)F)OC[C@]4(C)[C@H]3C2=C(CN4C(=O)OC(C)(C)C)[C@H](C)C1COC(C)=O (stereo not given in full) | 1.14 | -0.267 | 0.0527 | 0.783 | -0.603 | -1.66 | 1.71 | -0.372 | 0.517 | 1.62 (inactive)
O=C1N(Cc2ccccc2)c2ccccc2C[C@@]12COC(c1ccc(OCCCO)cc1)=N2 | 1.55 | 1.21 | 0.75 | 0.785 | 1.3 | 0.326 | 0.0331 | -0.319 | 0.98 | -1.92 (inactive)
C=C(COC)C(=O)CC[C@@H](OC(C)=O)c1ccccc1OCCO | 0.456 | 0.318 | -0.517 | -0.698 | 1.15 | 1.09 | 0.356 | 0.791 | 0.523 | -2.79 (inactive)
COC(=O)[C@]1(Cc2ccccc2)N=C(c2ccc(OCCCO)cc2)O[C@@H]1c1ccccc1CN=[N+]=[N-] | 1.12 | 1.16 | 0.687 | 0.415 | 1.44 | 0.702 | -1.74 | 0.0393 | 0.418 | -1.44 (inactive)
O=C1C2C=CC(C(O)C3CCCCC3)N(n3cnnc3)C2C(=O)N1Cc1ccccc1 (stereo not given) | -0.526 | 1.17 | 0.377 | 0.983 | 1.26 | 0.287 | -1.96 | 1.27 | 1.26 | 1.54 (inactive)
CN(C)CCCC[C@@H]1NC(=O)[C@@H]2C[C@H](C(=O)NCCCCCCNC(=O)CS)[C@H](c3ccc(O)cc3)N2C1=O | 2.26 | 0.91 | 0.335 | 0.767 | 1.31 | 1.87 | -0.15 | 1.38 | -0.204 | -0.25 (inactive)
